High-throughput results: PubChem, National Center for Advancing Translational Sciences (NCATS)
HT1080NT lethal – kills 2HG-producing HT-1080-NT fibrosarcoma cells; HT-1080-NT fibrosarcoma viability, CellTiter-Glo ATP luminescence, 48 h; 360,000 compounds, 1.6% hits; Potency, µM (series often up to 46.1 µM), for the others: top-dose activity, negative = less viability, actives largely listed as cytotoxic;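 also: NT is the 2HG producing partner of a matched IDH1 knockdown line; potency is read from the fitted curve at half-maximal effect; 0% = DMSO-treated cells and -100% = media-only wells without cells; nearly all actives have a fitted effect of over 55% in size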
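A 48-hour cytotoxicity screen used HT-1080-NT cells plated 2 hours before compound delivery. ATP-based CellTiter-Glo luminescence measured viability, normalized to DMSO and no-cell controls.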
DT40 TDP1 CPT – DT40-hTDP1 cell growth loss with CPT | chicken DT40 Tdp1-/-;hTDP1 cells + 20 nM CPT, ATP luminescence, 48 h | 420,000 compounds, 12% hits | AID 686979 | Potency, µM (top dose mostly 46.2 µM), without a hit: at the highest dose activity change, negative = growth inhibition, hits mostly inhibitors; also: potency is read from the fitted curve at half-maximal effect; nearly all actives have a fitted effect of over 55% in size
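Chicken DT40 Tdp1-/- cells stably complemented with human TDP1 were seeded at 400 cells/well in medium containing 20 nM camptothecin, exposed to pin-transferred compounds, and grown at 37 °C for at least 48 hr. Viability was read as ATP luminescence.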
TDP1 cell noCPT – qHTS for Inhibitors of human tyrosyl-DNA phosphodiesterase 1 (TDP1): qHTS in cells in absence of CPT; DT40 Tdp1-/- hTDP1 cells, no CPT, ATP luminescence, 48 h; Potency, µM (highest dose often 46.2 µM), inactives show top-dose activity change, negative = growth inhibition, most hits filed as inhibitors; 420,000 compounds, 15% hits; also: potency is read from the fitted curve at half-maximal effect; nearly all actives have a fitted effect of over 55% in size
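Seeded 400 DT40-hTDP1 cells/well (vehicle DMSO, no 20 nM CPT); pinned compounds; ≥48 hr at 37 °C; CellTiter-Glo luminescence as viability measure.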
IL-1B inflam inh – blocks inflammasome-driven IL-1 beta release; THP-1 LPS/ATP IL-1B secretion, AlphaLISA, 16 h; stronger effect = lower value; activity change, % at 57.5 µM; 360,000 compounds, 4.7% hits; AID 743279; in the data active = activity change below about -50%; inconclusive = mostly about -30% to -49%
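Secreted IL-1B measured by AlphaLISA bead assay after 16 h compound exposure of THP-1 cells; compounds (final up to 57.5 uM) added 1 h before LPS (250 ng/mL) and ATP (1.25 mM) stimulation; lower signal means less secretion.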
HT1080 IDH1KD tx – HT-1080 IDH1 knockdown cell toxicity (counter line); 360,000 compounds, 2% hits; HT-1080 IDH1 knockdown viability, ATP luminescence, 48 h; AID 686971; Potency, µM (titrated, usually from 46.1 µM), for the others: at the top dose activity, negative = toxicity, actives largely listed as cytotoxic;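 also: potency is read from the fitted curve at half-maximal effect; 0% = DMSO wells and -100% = cell-free medium wells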
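Luminescent ATP read-out (CellTiter-Glo, 10 min at room temperature) after 48 h compound exposure at 37 °C gave viability of IDH1-knockdown HT-1080 cells. Activity was normalised to DMSO and cell-free wells, then fitted as concentration-response curves.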
Active calls of the source: *; u = inconclusive; x = not tested or not shown. Rows were chosen to be rich in hits. Some 19% of all compounds tested hit in one or more screens of this group. Unless noted, calls follow the shape of the dose curve; as a rule, active = well fitted curve in the direction sought with a large enough effect; inconclusive = small, poorly fitted or top-dose-only effect, or another doubt; inactive = no such curve, though single readings can be large; an effect the other way counts as inactive or inconclusive. Unless noted, % is scaled to controls: 0 for no effect and ±100 for the full control effect.

SMILES	HT1080NT lethal	DT40 TDP1 CPT	TDP1 cell noCPT	IL-1B inflam inh	HT1080 IDH1KD tx
COc1cccc(-c2cc3nc(-c4ccccc4)cc(N4CCN(C(=O)c5ccoc5)CC4)n3n2)c1	-18%	7.3µM*	5.2µM*	-13	u
CC1=C(C(=O)N2CCN(c3cccc(C)c3C)CC2)C2(CCCCC2)OC1=O	x	21µM*	21µM*	x	x
Cc1ccc(Nc2cc(C)c3c(O)cccc3n2)cc1C	-26%	21µM*	15µM*	-9	-25%
C=C(C)CSc1nc2c(c(=O)[nH]c(=O)n2C)n1CCC(C)C	0%	15µM*	16µM*	50	-4%
Cc1cc(Cn2nc(C(=O)NCc3cccc(Br)c3)cc2-c2ccccc2)on1	u	u	u	-58*	-2%
C/C(=N\Nc1nc(C)cc(-c2ccccc2)n1)c1ccc(O)cc1	10µM*	7.3µM*	4.6µM*	-74*	-14%
COc1c(C)cccc1C(=O)Nc1ccc(-c2nc3ccccc3s2)c(Cl)c1	x	u	12µM*	x	x
COC(=O)c1sc(N)c(C(=O)OC)c1COC(=O)c1c(C)noc1C	7.1µM*	3.7µM*	5.2µM*	31	6.3µM*
Cc1ccccc1-c1cncnc1N1CCN(C)CC1	x	-16%	5%	x	x
O=C(O)Cn1c(C(=O)Nc2nc(-c3ccccc3Cl)cs2)cc2ccccc21	x	-6%	-16%	x	x
CC(C)[C@H](N)c1cn([C@@H](CC(N)=O)C(=O)N2CCNCC2)nn1	0%	13%	8%	11	7%
CCN(CC)S(=O)(=O)c1ccc2c(c1)N(CC(=O)N1CCN(c3cccc(OC)c3)CC1)C(=O)CO2	x	21µM*	u	x	x
COc1ccc(C(=O)Nc2ccccc2-c2nnn(CC(=O)N3CCOCC3)n2)cc1	2%	-27%	u	0	1%
O=C(CN1CCN(Cc2ccc(F)cc2Cl)S1(=O)=O)Nc1ccc(F)cc1	x	12µM*	15µM*	x	x
C[n+]1ccccc1/C=N/O	41%	0%	2%	23	-2%
CC1CCCC(C)N1C(=O)CN1C(=O)c2ccccc2S1(=O)=O (centres undefined)	0%	1%	1%	-8	-5%
Cc1cc(NC(=O)c2ccc3c(c2)C(=O)N(C2CCCCC2)C3=O)no1	15%	u	15µM*	12	22%
O=C(NCC1CCCO1)C(=Cc1cccc([N+](=O)[O-])c1)C(=O)NCC1CCCO1 (centres undefined)	16µM*	u	23µM*	-110*	u
CCCN(CCC)Cc1cc(=O)oc2ccc3ccccc3c12	-25%	u	u	16	u
CN(C)C1=NC[C@H](Cc2ccccc2)N1CCc1cccc(F)c1	1%	u	u	-3	-6%
O=[N+]([O-])c1ccc2c(c1)C=C/C2=C/c1ccccc1	x	13µM*	18µM*	x	x
O=S(=O)(c1ccc(Cl)cc1)N1CCCC(C(F)(F)F)C1 (centres undefined)	-2%	2%	11%	-8	0%
COC(=O)c1cc(S(=O)(=O)NCC(C)c2ccccc2)c[nH]1 (centres undefined)	-5%	-11%	-24%	3	-16%
Cc1ccccc1OCC(=O)NCC(c1ccc(Cl)cc1)N1CCOCC1 (centres undefined)	x	21µM*	16µM*	x	x
Cc1cccc(Nc2nnc(-c3ccc(C)c(S(=O)(=O)N4CCOCC4)c3)c3ccccc23)c1	x	16µM*	6.5µM*	x	x
SMILES	HT1080NT lethal	DT40 TDP1 CPT	TDP1 cell noCPT	IL-1B inflam inh	HT1080 IDH1KD tx
O=C(NC1CCCC1)c1cc2nc(-c3ccco3)cc(C(F)(F)F)n2n1	4%	u	u	-4	0%
CCn1cc(C(=O)Nc2ccc(OC)c(S(=O)(=O)N3CCCCC3)c2)c(=O)c2ccc(C)nc21	-3%	u	23µM*	-7	-7%
COc1ccc(S(=O)(=O)N2CCC3(CC2)OCCN3S(=O)(=O)c2ccc(OC)cc2)cc1	-2%	u	u	-13	-5%
COc1cc2c(cc1OC)CN(C(=O)CCNS(=O)(=O)c1ccccc1F)CC2	1%	6%	u	29	1%
CC(C)(C)c1ccc(-c2nc(SCCOc3ccc(Cl)cc3)n3[nH]c(=O)cc3n2)cc1	x	18µM*	-80%	x	x
O=C(CN1C(=O)C2CC=CCC2C1=O)Nc1ccc(Br)cc1 (centres undefined)	4%	9%	12%	2	2%
CC(=O)N1C(=O)C2(C(C#N)=C(N)Oc3n[nH]c(-c4ccccn4)c32)c2ccccc21 (centres undefined)	-7%	u	18µM*	5	16%
COCCN(C(=O)c1cccc(-n2cnnn2)c1)c1c(N)n(CC(C)C)c(=O)[nH]c1=O	8%	-18%	-3%	10	17%
CCC(C)N(C(=O)CSc1nc(C)c(C)c(C)c1C#N)C1CCS(=O)(=O)C1 (centres undefined)	-11%	-6%	21µM*	-5	-17%
Cc1ccc(OCC(=O)Nc2ccc(O)c(-c3nc4ccccc4o3)c2)cc1	u	12µM*	u	-25	u
O=C(N/N=C/c1ccc(Br)cc1)c1ccccc1-n1cccc1	u	u	16µM*	32	11µM*
CCc1ccc(C2Sc3ccccc3NC3=C2C(=O)c2ccccc23)cc1 (centres undefined)	x	16µM*	u	x	x
CCC(O)c1nc2ccccc2n1CCc1ccccc1 (centres undefined)	9%	u	u	-4	-4%
CCc1nnc(NC(=O)c2ccc(S(=O)(=O)N3CCCC(C)C3)cc2)s1 (centres undefined)	0%	7%	-16%	15	2%
Cc1ccc(C)c(OCCCCN2CCNCC2)c1C	-23%	15µM*	6.5µM*	-13	-17%
Cn1c(-c2cccc(F)c2)nc2c1c(=O)[nH]c(=O)n2Cc1ccccc1	u	-5%	-26%	23	u
COc1ccc(-c2cc3ccccc3oc2=O)cc1NC(=O)c1ccc(Br)o1	-13%	-20%	u	-6	-29%
CCNc1nc(NCC)nc(OCCOC(=O)c2ccccc2)n1	-2%	-14%	-12%	8	1%
COc1cccc2oc(-c3ccco3)cc(=O)c12	0%	21µM*	15µM*	-101*	-20%
CCCOc1ccc(C2C(C(=O)c3ccc(C)o3)=C(O)C(=O)N2Cc2ccco2)cc1 (centres undefined)	-1%	u	u	18	-3%
Cc1[nH]nc(SCC(=O)NCc2ccc(Cl)cc2)c1[N+](=O)[O-]	1%	-18%	-20%	2	0%
CN(C)C(=O)CSc1nc2ccccc2n1Cc1ccccc1	-4%	u	u	10	-6%
